CYP2C19 activ – increases human CYP2C19 enzyme activity; recombinant CYP2C19, luciferin-H EGE luminescence; hits give high values; 0 = fully inhibited enzyme, 1 = untreated enzyme; activation factor at 5 µM; 96,000 tested, under 10 active;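 active = activation factor of at least 2 at 5 µM in the primary screen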;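 also: 0 = wells with 2.5 mM tranylcypromine and 1 = vehicle-only wells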
Target sequence (P33261 whole entry, looked up): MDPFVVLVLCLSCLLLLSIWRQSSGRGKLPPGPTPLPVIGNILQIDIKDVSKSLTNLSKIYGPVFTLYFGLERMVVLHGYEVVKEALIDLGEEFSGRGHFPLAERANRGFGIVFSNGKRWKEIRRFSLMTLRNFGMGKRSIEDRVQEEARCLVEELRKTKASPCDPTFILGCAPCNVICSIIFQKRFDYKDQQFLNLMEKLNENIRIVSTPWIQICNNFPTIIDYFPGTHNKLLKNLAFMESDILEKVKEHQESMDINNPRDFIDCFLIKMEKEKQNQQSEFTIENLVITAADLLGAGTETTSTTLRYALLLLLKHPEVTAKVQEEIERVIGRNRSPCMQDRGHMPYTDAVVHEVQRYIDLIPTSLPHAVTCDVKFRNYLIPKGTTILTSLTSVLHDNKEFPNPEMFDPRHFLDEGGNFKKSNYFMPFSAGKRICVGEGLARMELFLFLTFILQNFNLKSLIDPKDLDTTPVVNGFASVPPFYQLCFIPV
CYP2C19 inh – human CYP2C19 inhibition. CYP2C19 Supersomes, luciferin-H EGE luminescence, 30 min. 21% of 96,000 active. inhibition, % at 5 µM. P33261;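 active = CYP2C19 inhibition above a set limit at 5 µM in the primary screen, cut at about 50% in these data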;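 also: plate controls were negative control wells for no effect and 2.5 mM tranylcypromine positive control for full effect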
CYP2C9 inhib – inhibitors of human CYP2C9. inhibition, % at 5 µM. 20% of 96,000 active. P11712. CYP2C9 Supersomes, luciferin-H conversion, luminescence;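 active = blocking of liver enzyme CYP2C9 beyond about 50% at 5 µM, limit read from the data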
CYP2C9 activ – activators of human CYP2C9; activation factor at 5 µM; 1.4% of 96,000 active; recombinant CYP2C9, luciferin-H conversion, luminescence; hits give high values; factor 1 = untreated enzyme, 0 = blocked;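 active = activation factor of 2 or more for CYP2C9 at a 5 µM dose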;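 also: 0 = sulfaphenazole-blocked wells and 1 = vehicle-only wells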
Measles CPE – protection of cells from measles virus. Measles virus-infected cells, CPE protection, absorbance. protection (pct of control), % at 4 µM. 1.5% of 140,000 active; in the data active = protection mostly above about 24%, no sharp cut-off; inactive = mostly below about 26%
* hit, by the source's call; nt = no result given. Sampled rows, rich in hits. Any-hit rate of the full collection: about 22%.

SMILES	CYP2C19 activ	CYP2C19 inh	CYP2C9 inhib	CYP2C9 activ	Measles CPE
CC(C)C(C(=O)Nc1ccc2c(c1)OCO2)N1C(=O)c2ccccc2C1=O (centres undefined)	0.5	49	52*	0.5	22
O=C(O)CCC(=O)Nc1ccc(C(=O)N2CCCCC2)cc1	0.8	15	15	0.8	11
CN(C(=O)C1CCOC1)c1nnc(-c2ccncc2)s1 (centres undefined)	0	98*	24	0.8	3
O=C(Cn1ccc2ccccc2c1=O)NCCC(=O)Nc1ccc2c(c1)OCCO2	0.9	10	40	0.6	12
CC1C(=O)CCN(C(C)(C)C)C1C (centres undefined)	1.1	-5	13	0.9	15
Nc1ccc(C2(c3ccc(N)cc3)C(=O)Nc3ccccc32)cc1	0.8	16	5	0.9	21
CCOC(=O)CSCC(=O)N1N=C(c2cccs2)CC1c1ccc(F)cc1 (centres undefined)	nt	nt	nt	nt	14
Cc1ccc(CNC(=O)/C=C/c2ccc(S(=O)(=O)N3CCOCC3)cc2)cc1	nt	nt	nt	nt	3
Cc1cc(C)nc(SCC(=O)N/N=C/c2cccc([N+](=O)[O-])c2)n1	nt	nt	nt	nt	49*
S=c1[nH]cc(-c2ccccc2)n1-c1cccc(Cl)c1	nt	nt	nt	nt	6
CC1=C(C#N)C(NC(=O)c2ccco2)(C(F)(F)F)C(=O)N1 (centres undefined)	1	2	-23	1.2	6
O=C(CSc1nnc(-c2cccnc2)o1)OC1CCCCC1	1	-5	-19	1.2	4
Nc1nc(NCCO)nc(NCC2CCCO2)c1[N+](=O)[O-] (centres undefined)	nt	nt	nt	nt	18
O=c1oc2ccccc2cc1N1CCOCC1	nt	nt	nt	nt	27
CC(C)CNC(=S)NC1CC2CCCC(C1)N2Cc1cccs1 (centres undefined)	0.6	39	-3	1	6
O=c1c2ccccc2nc2n1C(CSCc1ccc(Cl)cc1Cl)CS2 (centres undefined)	0.4	64*	22	0.8	16
COc1ccc(CCNC(=O)c2ccc(-c3ccc([N+](=O)[O-])cc3Cl)o2)cc1	nt	nt	nt	nt	11
O=S(=O)(NCCSc1nc2ccccc2o1)c1ccccc1	0.1	89*	73*	0.3	11
CCOC(=O)C1=C(C)NC(=O)NC1C1CC=CCC1 (centres undefined)	0.5	52*	20	0.8	21
COc1cc(/C=C/C(=O)N2CCOCC2)ccc1OCc1ccccc1	nt	nt	nt	nt	94*
Cc1cc(/C=C2/C(=O)NN(c3ccccc3)C2=O)c(C)n1-c1ccc(O)cc1	nt	nt	nt	nt	20
CC(C)(C)c1ccc(-c2noc(CCC(=O)NCC3CCCO3)n2)cc1 (centres undefined)	0.4	65*	48	0.5	19
COc1ccc(CCNC(=O)COc2ccc(S(=O)(=O)NC3CCCCC3)cc2Cl)cc1	0.4	64*	85*	0.1	3
CCOc1ccc(CC2CCC(=O)NC2=O)cc1 (centres undefined)	nt	nt	nt	nt	0
CCC(=O)N1CCN(c2ccc(Cl)cc2NC(=O)c2ccc(N3CCCC3)c([N+](=O)[O-])c2)CC1	0.6	42	36	0.6	1
SMILES	CYP2C19 activ	CYP2C19 inh	CYP2C9 inhib	CYP2C9 activ	Measles CPE
O=C(CSc1nnc(-c2cccs2)o1)Nc1cccc(S(=O)(=O)N2CCCCC2)c1	nt	nt	nt	nt	12
CCOc1ccc(-c2n[nH]c(C)c2Oc2ccc(OC)cc2)c(O)c1	0	100*	99*	0	18
CCCCNC(=O)NS(=O)(=O)c1ccc(C(=O)OC)o1	1	-2	15	0.9	3
O=C1CCC(C(=O)OCc2ccccc2)N1 (centres undefined)	1	2	-1	1	13
COc1cccc(/C=N/n2c(-c3cccs3)n[nH]c2=S)c1	0.7	25	40	0.6	2
CC1CCCCC1NC(=O)CSc1nnnn1-c1ccccc1 (centres undefined)	0.1	89*	6	0.9	3
Cc1nnc2sc(-c3cccc4ccccc34)nn12	0.9	6	-1	1	6
COc1ccc(CCNC(=O)c2ccn[nH]2)cc1OC	0.9	14	24	0.8	18
O=C(CCNC(=O)Cn1ccc2ccccc2c1=O)NCCc1ccccc1Cl	nt	nt	nt	nt	14
O=C(C1CCN(S(=O)(=O)c2cnc[nH]2)CC1)N1CCN(c2ncccn2)CC1	1.2	-17	-16	1.2	15
COc1cccc(/C=N/n2c(SC)nnc2-c2ccccc2)c1O	0.7	26	54*	0.5	8
Cn1c(SCC(=O)NCCc2ccccc2)nnc1-c1ccco1	1.1	-7	-15	1.1	6
CC(=O)NC1CC2CCCC(C1)N2C(=O)Nc1ccc(Cl)c(C(F)(F)F)c1 (centres undefined)	0.4	58*	12	0.9	4
O=c1c2c3c(sc2n(CCN2CCOCC2)c(=O)n1Cc1ccco1)CCCCC3	0.5	51*	77*	0.2	4
O=C(NCc1ccc2c(c1)OCO2)c1c(O)c2cccc3c2n(c1=O)CCC3	0.8	22	72*	0.3	19
Cc1cc(C(=O)N2CCc3ccccc32)n(-c2ccccc2)n1	0.2	75*	68*	0.3	4
COCCCNC(=O)c1c(NC(=O)C2COc3ccccc3O2)sc2c1CCCC2 (centres undefined)	0.2	82*	92*	0.1	21
COc1cc(OC)c(-c2nn3c(-c4ccco4)nnc3s2)cc1OC	0.6	44	73*	0.3	6
COc1ccc(N(Cc2ccccc2)C(=O)CSc2nnc(Cn3nnc4ccccc43)o2)cc1	0.6	42	74*	0.3	5
N#Cc1ccccc1NC(=O)CSc1nnc(-c2ccccc2)n1-c1ccccc1	0.6	36	78*	0.2	1
Cc1noc(/C=C/N(C)C)c1S(=O)(=O)N1CCCC(C(=O)NC(C)c2ccccc2)C1 (centres undefined)	0.7	34	68*	0.3	3
CC(C)c1ccc(N(C(=O)c2cc3ccccc3oc2=O)C2C=CS(=O)(=O)C2)cc1 (centres undefined)	nt	nt	nt	nt	22
CCOC(=O)c1c(NC(=O)CSc2nnc(-c3cccnc3)n2Cc2ccco2)sc(C)c1C	0.6	43	66*	0.3	14
CCN(CC)S(=O)(=O)c1cccc(NC(=O)COC(=O)CCC(=O)c2ccc(F)cc2)c1	nt	nt	nt	nt	2
CN1CCCN(C2C3CC4CC(C3)CC2C4)CC1 (centres undefined)	1	1	9	0.9	12
SMILES	CYP2C19 activ	CYP2C19 inh	CYP2C9 inhib	CYP2C9 activ	Measles CPE
COc1ccc2c(=O)c3c(=O)n(Cc4ccco4)c(C4CCCCC4)nc3oc2c1	0.5	53*	26	0.7	nt
Cc1cc(Br)cc(C)c1NC(=S)NC(=O)CC(C)C	1	-4	2	1	10
O=C(NC1CCCCC1)C1CCCN(S(=O)(=O)c2cnc[nH]2)C1 (centres undefined)	0.4	60*	28	0.7	8
CCCn1c(CNC(=O)c2cccs2)nc2ccccc21	0.6	44	28	0.7	8
CCOC(=O)C(=O)/C(=C\N(C)C)c1onc(-c2c(Cl)cccc2Cl)c1C(=O)OC	0.5	55*	91*	0.1	11
CC1CCC(C(=O)NC(C(=O)NCc2cccnc2)C(C)C)CC1 (centres undefined)	0.6	41	66*	0.3	7
CCC1=Nc2ccccc2NC2=C1C(=O)CCC2	0.4	63*	-27	1.3	7

Source: PubChem (several laboratories)
